# A number with no mark means an inactive call. Records with an inconclusive call do not appear. Where a call stands in place of a potency, no number is given. The source made the active and inactive calls. The call rests on the fitted dose curve; in most records, active means well fitted curve in the direction sought with a large enough effect; inconclusive means small, poorly fitted or top-dose-only effect, or another doubt; inactive means no such curve, though single readings can be large; an effect the other way counts as inactive or inconclusive.
# Tests used:
# [1] = target: Lysine-specific demethylase 5B (Homo sapiens) (UniProt Q9UGL1); assay: Optimization screen for KDM5B Histone Demethylases FDH coupled qHTS against the LOPAC library (AID 1347166)
# Sequence of Lysine-specific demethylase 5B (Homo sapiens) (Q9UGL1 whole entry, looked up): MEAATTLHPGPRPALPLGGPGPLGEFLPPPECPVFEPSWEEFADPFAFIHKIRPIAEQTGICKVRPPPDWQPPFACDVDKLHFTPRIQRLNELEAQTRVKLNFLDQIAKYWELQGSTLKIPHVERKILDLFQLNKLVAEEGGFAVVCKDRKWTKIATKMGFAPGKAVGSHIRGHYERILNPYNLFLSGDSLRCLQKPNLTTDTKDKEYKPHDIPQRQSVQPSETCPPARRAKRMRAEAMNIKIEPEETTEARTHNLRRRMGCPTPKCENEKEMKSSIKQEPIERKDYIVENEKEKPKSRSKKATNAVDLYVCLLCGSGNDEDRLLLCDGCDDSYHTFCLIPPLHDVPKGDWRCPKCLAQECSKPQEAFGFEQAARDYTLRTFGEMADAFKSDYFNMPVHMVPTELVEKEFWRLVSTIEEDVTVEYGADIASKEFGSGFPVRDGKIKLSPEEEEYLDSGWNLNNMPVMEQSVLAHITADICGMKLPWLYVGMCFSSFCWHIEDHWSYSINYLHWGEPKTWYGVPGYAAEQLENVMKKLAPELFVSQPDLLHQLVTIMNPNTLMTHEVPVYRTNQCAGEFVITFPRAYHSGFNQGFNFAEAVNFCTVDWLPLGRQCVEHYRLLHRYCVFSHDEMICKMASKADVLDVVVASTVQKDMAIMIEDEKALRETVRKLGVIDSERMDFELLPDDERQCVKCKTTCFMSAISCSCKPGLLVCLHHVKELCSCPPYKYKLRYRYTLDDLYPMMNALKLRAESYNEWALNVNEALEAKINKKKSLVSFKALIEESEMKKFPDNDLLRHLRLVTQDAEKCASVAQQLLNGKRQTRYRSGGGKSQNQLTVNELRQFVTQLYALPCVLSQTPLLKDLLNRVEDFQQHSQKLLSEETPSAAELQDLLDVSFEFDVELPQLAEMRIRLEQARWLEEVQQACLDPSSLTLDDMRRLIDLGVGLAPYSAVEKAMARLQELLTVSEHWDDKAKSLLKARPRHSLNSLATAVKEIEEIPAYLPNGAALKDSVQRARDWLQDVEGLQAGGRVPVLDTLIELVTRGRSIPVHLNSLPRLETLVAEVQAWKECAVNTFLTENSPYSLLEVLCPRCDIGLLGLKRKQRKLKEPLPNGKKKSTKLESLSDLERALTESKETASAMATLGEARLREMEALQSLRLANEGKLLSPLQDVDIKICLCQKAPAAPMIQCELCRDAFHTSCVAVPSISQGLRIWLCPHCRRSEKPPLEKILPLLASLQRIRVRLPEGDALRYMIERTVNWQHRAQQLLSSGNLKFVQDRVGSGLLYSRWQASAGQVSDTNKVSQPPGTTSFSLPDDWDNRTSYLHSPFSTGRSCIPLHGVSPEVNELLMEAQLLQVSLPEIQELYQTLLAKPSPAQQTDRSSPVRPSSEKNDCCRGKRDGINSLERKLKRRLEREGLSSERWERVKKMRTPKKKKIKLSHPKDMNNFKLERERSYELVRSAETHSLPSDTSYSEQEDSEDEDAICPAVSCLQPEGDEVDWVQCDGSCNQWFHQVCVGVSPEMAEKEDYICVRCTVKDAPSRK
# Outline: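 KDM5BDeltaAP (200nM final) preincubated 10 min with compound, then 12.5uM H3K4Me3, 25uM a-ketoglutarate, ascorbate, Fe(II), NAD+ and FDH added; 50mM HEPES pH 7.5, 0.01% Tween-20. NADH fluorescence (340/450 nm) change over 30 min, room temperature.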
# [2] = qHTS to identify inhibitors of the type 1 interferon - major histocompatibility complex class I in skeletal muscle: primary screen against the NCATS LOPAC collection (AID 1347405);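 further: lytic HiBiT luminescence reporting HLA-B protein level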
# Outline: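 CRISPR-engineered immortalized human myoblasts (C25cl48) with HiBiT fused to endogenous HLA-B*08:01, stimulated with 4 ng/ml IFN-beta. LOPAC compounds tested as a 7-point 1:4.3 titration (top 46 uM final), 24 h at 37 C; lytic HiBiT luminescence read.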
# [3] = qHTS for inhibitors of adenylyl cyclases using a fission yeast platform: a pilot screen against the NCATS LOPAC library (AID 1347410)
# Outline: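 S. pombe CHP2027 (AC9-GNAS-PDE4D2) carrying PKA-repressed fbp1-GFP, incubated 18 h at 30C in EMM with LOPAC compounds at up to 57 uM. GFP gain-of-signal read by laser scanning cytometry; DMSO negative control.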
# [4] = Validation qHTS assay for inhibitors of Activation Induced Cytidine Deaminase (AID): UDG Counterscreen signal (AID 1347427)
# Outline: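 Counterscreen read of UDG activity (2 U/mL, 4/3x) in the FRET deamination format with AID (1 uM, 4/3x), DJC20/DJC23 substrates (250 nM, 4x), 4 h at room temperature. NaOH stop, fluorescence at 560 ex/665 em.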
# [5] = target: Single-stranded DNA cytosine deaminase (Homo sapiens) (UniProt Q9GZX7); assay: Validation qHTS assay for inhibitors of Activation Induced Cytidine Deaminase (AID): AID signal (AID 1347429)
# Sequence of Single-stranded DNA cytosine deaminase (Homo sapiens) (Q9GZX7 whole entry, looked up): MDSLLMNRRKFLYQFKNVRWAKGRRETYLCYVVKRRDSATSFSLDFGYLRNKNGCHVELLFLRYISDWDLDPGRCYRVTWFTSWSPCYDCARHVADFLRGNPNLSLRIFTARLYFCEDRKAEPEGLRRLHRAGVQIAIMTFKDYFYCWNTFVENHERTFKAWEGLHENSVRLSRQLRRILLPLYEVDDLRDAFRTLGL
# Outline: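 FRET deamination assay: 1 uM AID (4/3x stock) with UDG, compound up to 114 uM, then 250 nM DJC20/DJC23 substrate (4x stock) for 4 hr at room temperature. NaOH added, 30 min; fluorescence read 540/590 nm.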
# [6] = Primary qHTS for inhibitors of La Crosse Virus (LACV) - induced cell death in SH-SY5Y cells (AID 1508616);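 further: top concentration of the series differs between compounds; higher means more rescue of cells from virus-induced death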
# Outline: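 SH-SY5Y cells (6000/well) plated 24 h, then given compounds by pin transfer and LACV at 0.01 MOI for 6 days at 37C. Viability measured by ATPLite luminescence, normalized to infected DMSO and uninfected DMSO.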
# [7] = target: Calcium and integrin-binding protein 1 (Homo sapiens) (UniProt Q99828); assay: Validation qHTS for Identification of Calcium Integrin Binding protein 1 (CIB1) Competitor (AID 1508618)
# Sequence of Calcium and integrin-binding protein 1 (Homo sapiens) (Q99828 whole entry, looked up): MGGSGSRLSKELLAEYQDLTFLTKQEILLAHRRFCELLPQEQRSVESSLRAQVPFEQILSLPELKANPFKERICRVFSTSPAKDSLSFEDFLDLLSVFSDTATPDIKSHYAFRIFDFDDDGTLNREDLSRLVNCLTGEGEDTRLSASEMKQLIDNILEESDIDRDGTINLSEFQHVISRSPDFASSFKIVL
# Outline: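 Fluorescence polarization with 1 uM CIB1-GST and 100 nM FITC-alphaIIb peptide in HEPES pH 7.4, NaCl, 5 mM CaCl2, Tween20. Compounds at up to 114 uM final, preincubated with protein 15 min; read after 15 min more at RT.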
# [8] = system: Zika virus NS2B-NS3 protease (linked construct); assay: Primary screen NINDS Rhodamine qHTS for Zika virus inhibitors (AID 1347160); conditions: outcome: dose series up to 57.1 µM unless noted; further: nearly all actives have a fitted effect of over 55% in size
# Outline: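 Purified NS2B-NS3 protease with the NS2B hydrophilic domain joined by a flexible linker (25 nM) in 10 mM Tris-HCl pH 8.0, 0.01% Tween 20, preincubated 15 min at RT with compound; Rhodamine110 peptide substrate 1.5 µM; fluorescence change over 15 min; 4-parameter Hill fit.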
# [9] = target: Protein phosphatase 1D (Homo sapiens) (UniProt O15297); assay: RapidFire Mass Spectrometry qHTS Assay for Modulators of WT P53-Induced Phosphatase 1 (WIP1) (AID 1347424);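 further: amount of dephosphorylated VEPPL-S-QETFS peptide product formed by WIP1; series mostly up to about 63 µM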
# Sequence of Protein phosphatase 1D (Homo sapiens) (O15297 whole entry, looked up): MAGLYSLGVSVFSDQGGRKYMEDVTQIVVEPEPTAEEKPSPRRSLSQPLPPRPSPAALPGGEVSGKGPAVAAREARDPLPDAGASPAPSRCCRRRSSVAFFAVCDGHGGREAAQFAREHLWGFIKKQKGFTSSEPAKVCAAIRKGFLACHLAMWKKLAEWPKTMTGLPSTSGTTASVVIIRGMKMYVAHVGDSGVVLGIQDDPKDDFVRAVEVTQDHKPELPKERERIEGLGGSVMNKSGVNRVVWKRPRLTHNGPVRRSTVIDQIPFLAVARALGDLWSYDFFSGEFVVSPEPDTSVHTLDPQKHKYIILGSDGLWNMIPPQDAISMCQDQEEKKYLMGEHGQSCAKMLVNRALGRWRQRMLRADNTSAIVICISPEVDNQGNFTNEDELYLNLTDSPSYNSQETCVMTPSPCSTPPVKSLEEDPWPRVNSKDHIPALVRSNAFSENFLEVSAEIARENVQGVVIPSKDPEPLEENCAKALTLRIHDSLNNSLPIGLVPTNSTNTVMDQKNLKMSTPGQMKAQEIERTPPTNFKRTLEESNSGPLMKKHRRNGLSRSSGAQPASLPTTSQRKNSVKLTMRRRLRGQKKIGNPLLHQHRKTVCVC
# Outline: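 10 nM WIP1 preincubated with compounds 1 hr at room temperature in pH 7.5 Tris buffer with 30 mM MgCl2, 1 mM TCEP; 2 uM VEPPL-pS-QETFS phosphopeptide for 5 min, formic acid quench; dephosphorylated product quantified by RapidFire MS against labelled standard.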
# [10] = target: Protein phosphatase 1D (Homo sapiens) (UniProt O15297); assay: Rhodamine-PBP qHTS Assay for Modulators of WT P53-Induced Phosphatase 1 (WIP1) (AID 1347425)
# Outline: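 WIP1 (5 nM final) was preincubated with compound for 1 hour at room temperature. It then dephosphorylated 10 uM VEPPL-pS-QETFS peptide in Tris-HCl pH 7.5 with 30 mM MgCl2. Released Pi was detected by 10 uM Rh-PBP fluorescence (ex 525/em 598 nm) read at 1-min intervals for 11 min, as delta f1 - f0.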
# [11] = target: Calcium and integrin-binding protein 1 (Homo sapiens) (UniProt Q99828); assay: Primary qHTS for Identification of Calcium Integrin Binding Protein 1 (CIB1) Competitor (AID 1508620);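 further: GST tagged CIB1 binding a fluorescein labelled alphaIIb integrin peptide tracer; top concentration of the series differs between compounds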
# Outline: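 Fluorescence polarization competition: GST-tagged CIB1 (1 uM final) preincubated with compound 15 min at room temperature, then FITC-labelled alphaIIb peptide (100 nM final) added. After 15 min at room temperature, polarization read at Ex 480/Em 540.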
# [12] = Confirmatory screen NINDS Rhodamine qHTS for Zika virus inhibitors (AID 1347161); further: nearly all actives have a fitted effect of over 60% in size; further: potency means the concentration at half of the fitted maximal effect
# Outline: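 Percent inhibition, normalized to uninhibited and enzyme-free controls, is fitted to a 4-parameter Hill equation. Fluorescence change comes from a 15-min cleavage of 1.5 microM bis-peptide Rhodamine110 substrate by 25 nM linked NS2B-NS3 at room temperature.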
# [13] = system: Zika virus NS2B-NS3 protease (linked); assay: 384 well plate NINDS AMC confirmatory qHTS for Zika virus inhibitors (AID 1347163); further: potency means the concentration at half of the fitted maximal effect; nearly all actives have a fitted effect of over 50% in size
# Outline: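 Linked NS2B-NS3 protease (final 5 nM, 30 nM or 60 nM) was preincubated with compounds (final up to 1 mM) for ~15 minutes. Ac-VKTGKR-AMC substrate (final 30 microM) then reacted for 25 minutes at room temperature in the dark. Fluorescence (ex 355/em 460 nm) was normalized to no-enzyme and no-inhibitor controls.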
# [14] = system: Zika virus NS2B-NS3 protease (linked construct); assay: 384 well plate NINDS Rhodamine confirmatory qHTS for Zika virus inhibitors (AID 1347164); conditions: rhodamine-110 peptide substrate fluorescence;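 further: fluorescence from protease cleavage of Ac-LKRR-rhodamine 110 substrate; potency means the concentration at half of the fitted maximal effect; nearly all actives have a fitted effect of over 65% in size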
# Outline: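 Linked NS2B-NS3 protease (final 5, 30 or 60 nM) preincubated ~15 minutes with compounds, then 10 microM Ac-LKRR-Rhodamine 110 added. Fluorescence (485/538 nm) read after 25 minutes at room temperature, normalized to no-enzyme and no-inhibitor controls.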
# [15] = HepG2 cells viability qHTS for Zika virus inhibitors (AID 1347168)
# Outline: (§1)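 Cells seeded at 2.5 x 10^5 cells/mL in DMEM with 4% FBS and attached overnight at 37 degrees C, then exposed to compound for 24 to 48 hours. Viability read as ATP content by CellTiter Glo luminescence.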
# [16] = Tertiary RLuc qRT-PCR qHTS assay for Zika virus inhibitors (AID 1347169); further: nearly all actives have a fitted effect of over 55% in size; further: potency means the concentration at half of the fitted maximal effect
# Outline: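 Vero cells (1,000/well) infected with recombinant ZIKV-RLuc (Cambodian) at MOI 1-2 after compound addition, 48-72 hrs at 37 degrees C. Live-cell Renilla luciferase substrate added; luminescence read after 1-1.5 hrs.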
# [17] = qHTS to identify inhibitors of the type 1 interferon - major histocompatibility complex class I in skeletal muscle: primary screen against the NCATS Mechanism Interrogation Plate v5.0 (MIPE) Libary (AID 1347411); further: nearly all actives have a fitted effect of over 65% in size
# Outline: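 Immortalized human myoblasts (C25cl48) with HiBit knocked into endogenous HLA-B*08:01 were stimulated with 4 ng/ml IFN-beta and given compounds in 11-point 1:3 titration from 46 uM. After 24 h at 37 C, lytic HiBiT luminescence was read.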
# [18] = qHTS to identify inhibitors of the type 1 interferon - major histocompatibility complex class I in skeletal muscle: primary screen against the NCATS Pharmaceutical Collection (AID 1347407);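 further: luminescence of HiBiT knocked into endogenous HLA-B as interferon-induced MHC class I level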
# Outline: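 Immortalized human myoblasts (C25cl48) with HiBiT knocked into endogenous HLA-B*08:01 were stimulated with 4.0 ng/ml IFN-beta and treated with compounds ([…] top 46 uM) for 24 hrs at 37 C. HiBiT lytic luminescence read.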
# [19] = Vero cells viability qHTS for Zika virus inhibitors (AID 1347167)
# Outline: as §1
structure (smiles),measurement,setting,value
NC(N)=NCCCCN=C(N)N,outcome,[1],inactive
same,Potency,[2],inactive
same,outcome,[3],inactive
same,outcome,[4],inactive
same,outcome,[5],inactive
same,outcome,[6],inactive
same,outcome,[7],inactive
O=C(O)Cc1ccccc1Oc1ccc(Cl)cc1Cl,outcome,[8],inactive
same,Potency,[9],inactive
same,outcome,[10],inactive
same,outcome,[6],inactive
same,Potency,[11],inactive
CCCN(CCC)C(=O)C(CCC(=O)OCCCN1CCN(CCOC(=O)Cc2c(C)n(C(=O)c3ccc(Cl)cc3)c3ccc(OC)cc23)CC1)NC(=O)c1ccccc1 (centres undefined),outcome,[8],inactive
same,Potency,[9],inactive
same,outcome,[10],inactive
same,outcome,[6],inactive
same,Potency,[11],inactive
CC(C(O)c1ccccc1)N(C)CCOC(c1ccccc1)c1ccccc1 (centres undefined),outcome,[8],inactive
same,Potency,[9],inactive
same,outcome,[10],inactive
same,outcome,[6],inactive
same,Potency,[11],inactive
OC1(c2ccc(Cl)c(C(F)(F)F)c2)CCN(CCCC(c2ccc(F)cc2)c2ccc(F)cc2)CC1,outcome,[8],inactive
same,Potency,[9],inactive
same,outcome,[10],inactive
same,outcome,[6],inactive
same,Potency,[11],inactive
O=C1NC(=O)/C(=C/c2ccc3c(c2)OC(F)(F)O3)S1,Potency,[12],7.84 µM (active)
same,Potency,[13],7.94 µM (active)
same,Potency,[14],5.01 µM (active)
same,outcome,[1],inactive
same,outcome,[15],inactive
same,Potency,[16],11.7 µM (active)
same,outcome,[3],inactive
same,Potency,[17],inactive
same,outcome,[4],inactive
same,outcome,[5],inactive
same,outcome,[6],inactive
same,Potency,[11],inactive
CN(CC1(C)CCCO1)S(=O)(=O)c1ccc(Cl)c(S(N)(=O)=O)c1 (centres undefined),outcome,[8],inactive
same,Potency,[18],inactive
same,outcome,[10],inactive
same,outcome,[6],inactive
same,Potency,[11],inactive
COc1c(C)c2c(c(O)c1C/C=C(\C)CCC(=O)OCCN1CCOCC1)C(=O)OC2,outcome,[19],inactive
same,Potency,[16],0.739 µM (active)
same,Potency,[18],inactive
same,outcome,[10],inactive
same,Potency,[11],inactive
O=C(COCCOCCOCC(=O)Nc1c(I)cc(I)c(C(=O)O)c1I)Nc1c(I)cc(I)c(C(=O)O)c1I,Potency,[12],inactive
same,Potency,[16],inactive
same,Potency,[9],inactive
same,outcome,[10],inactive
same,outcome,[6],inactive
CN(C)[C@@H]1C(=O)C(C(N)=O)=C(O)[C@@]2(O)C(=O)C3=C(O)c4c(O)cccc4C[C@H]3C[C@@H]12,Potency,[13],126 µM (active)
same,Potency,[18],inactive
same,Potency,[9],inactive
same,outcome,[10],inactive
same,outcome,[6],inactive
same,Potency,[11],inactive
CCC(=O)O[C@H]1[C@H](O[C@@H]2[C@@H](C)[C@H](O[C@H]3C[C@@](C)(OC)[C@@H](O)[C@H](C)O3)[C@@H](C)C(=O)O[C@H](CC)[C@@](C)(O)[C@H](O)[C@@H](C)C(=O)[C@H](C)C[C@@]2(C)O)O[C@H](C)C[C@@H]1N(C)C,Potency,[12],2.78 µM (active)
same,Potency,[13],355 µM (active)
same,Potency,[14],63.1 µM (active)
same,outcome,[19],inactive
same,outcome,[15],inactive
same,Potency,[16],inactive
same,Potency,[18],inactive
same,outcome,[10],inactive
same,outcome,[6],inactive
same,Potency,[11],inactive
CC(=O)Oc1ccc(C2(c3ccc(OC(C)=O)cc3)Oc3ccccc3NC2=O)cc1,outcome,[8],inactive
same,Potency,[9],inactive
same,outcome,[6],inactive
same,Potency,[11],inactive
CC(=O)Nc1ccn(C2COC(COC(=O)c3ccccc3)O2)c(=O)n1 (centres undefined),outcome,[8],inactive
same,Potency,[18],inactive
same,Potency,[9],inactive
same,outcome,[10],inactive
same,Potency,[11],inactive
